Source: PubChem
An excerpt weighted towards active compounds, which were near 4.1% of everything screened.
FMDV antiviral: blocks foot and mouth disease virus; FMDV antiviral cell-based qHTS; Potency, µM (series often up to 57.9 µM), most hits filed as inhibitors; hit rate 1.2% among 410,000; AID 1159524; calls by dose curve; tested in HEK293T cells; further: read-out not given here; nearly all actives have a fitted effect of over 45% in size
Sm TGR inh: S. mansoni TGR enzyme inhibition; Q962Y6; purified TGR, DTNB reduction, TNB absorbance 405 nm; Potency, µM (series often up to 114 µM), hits mostly inhibitors; hit rate 3% among 360,000; further: nearly all actives have a fitted effect of over 60% in size
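Kinetic colorimetric format: TGR-catalysed, NADPH-driven DTNB reduction monitored via TNB absorbance. Enzyme dispensed at 20 nM; compound exposure 15 min at room temperature before reaction start.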
AmpC inh no detg: blocks E. coli AmpC beta-lactamase in detergent-free assay; AID 485341; hit rate 0.52% among 330,000; AmpC nitrocefin hydrolysis, absorbance 480 nm, 0.0001% Triton; Potency, µM (top dose mostly 57.1 µM), hits mostly inhibitors; P00811; further: nearly all actives have a fitted effect of over 20% in size
Target sequence (P00811 whole entry, looked up): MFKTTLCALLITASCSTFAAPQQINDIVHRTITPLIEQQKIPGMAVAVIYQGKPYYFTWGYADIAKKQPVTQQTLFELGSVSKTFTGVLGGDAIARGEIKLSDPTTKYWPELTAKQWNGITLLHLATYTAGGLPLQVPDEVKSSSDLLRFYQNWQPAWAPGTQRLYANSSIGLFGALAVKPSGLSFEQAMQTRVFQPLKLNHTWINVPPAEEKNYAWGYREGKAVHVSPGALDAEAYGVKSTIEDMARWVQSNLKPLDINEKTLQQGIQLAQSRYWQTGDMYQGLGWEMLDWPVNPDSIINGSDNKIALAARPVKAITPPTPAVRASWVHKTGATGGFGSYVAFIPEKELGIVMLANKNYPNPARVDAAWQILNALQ
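AmpC (5.3 nM in the dispensed reagent) in 20 mM phosphate pH 7.0 with 0.01% (detergent screen) or 0.0001% Triton X-100 was preincubated with compounds for 15 min at room temperature. Nitrocefin was then added from an 800 uM solution, and hydrolysis was followed at 480 nm.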
AmpC inh detg: blocks E. coli AmpC beta-lactamase in detergent assay; P00811; AmpC hydrolysis of nitrocefin, absorbance 480 nm, 0.01% Triton; Potency, µM (top dose mostly 114 µM), usual class: inhibitors; hit rate 0.041% among 370,000; further: nearly all actives have a fitted effect of over 25% in size
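20 mM phosphate pH 7.0 + 0.01% (detergent screen) or 0.0001% Triton X-100; 5.3 nM AmpC reagent; cpd preinc 15 min RT; nitrocefin (800 uM stock) to start; A480 q20 s × 4 min; Activity was normalised to no-enzyme and no-compound control wells.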
AMA1-RON2 inh: AMA1-RON2 (P. falciparum) interaction inhibition; AlphaScreen AMA1-biotinylated RON2 peptide binding; Potency, µM (titrated, usually from 58.2 µM), usual class: inhibitors; hit rate 0.2% among 360,000; AID 720542; further: nearly all actives have a fitted effect of over 45% in size
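AMA1 (3D7) with his tag at 25 nM final met compounds first, then biotinylated RON2 peptide at 25 nM; detection used donor plus acceptor beads, 10 µg/mL apiece, read by AlphaScreen after 30 min at room temperature.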
Hits are given with their value; . = inactive; ? = inconclusive; / = not tested or not shown; [ ] = remark or other dose. Unless noted, the call rests on the fitted dose curve; in most records, active means well fitted curve in the direction sought with a large enough effect; inconclusive means small, poorly fitted or top-dose-only effect, or another doubt; inactive means no such curve, though single readings can be large; an effect the other way counts as inactive or inconclusive.

SMILES	FMDV antiviral	Sm TGR inh	AmpC inh no detg	AmpC inh detg	AMA1-RON2 inh
O=C(CC1NCCNC1=O)Nc1cccc(F)c1 (stereo not given)	.	.	/	.	/
CCCC(=O)Nc1c2c(nn1-c1ccccc1)CSC2	.	.	.	.	.
Cn1cnnc1SCC(=O)Nc1nc(-c2ccccc2)cs1	.	.	.	79µM	.
COc1ccc(N(C(=O)c2ccncc2)S(=O)(=O)c2ccc(Cl)cc2)cc1	.	20µM	.	.	.
CC1CCCN(c2ccc(C(=O)NCC3CCCO3)cn2)C1 (stereo not given)	.	.	0.199µM	.	.
O=C(Cc1cccc2ccccc12)N/N=C/c1ccc(OC(=O)/C=C/c2ccco2)cc1	.	?	35.5µM	?	.
O=C(C1=NN[C@@H]2C(=O)N(c3cccc(F)c3)C(=O)[C@H]12)c1cnccn1	.	3.16µM	.	.	.
CCOc1ccc2c(c1)sc1nc(=O)n(-c3ccc(Cl)c(Cl)c3)c(=O)n12	.	.	/	.	/
COc1cc(N(C)C)ccc1C=c1c2ccccc2n2c1cc(-c1ccccc1)[n+]2C	?	/	/	/	13µM
COc1cccc(C(c2c(O)cc(C)n(Cc3ccco3)c2=O)N2CCC(C)CC2)c1 (stereo not given)	.	11.2µM	/	.	/
Cc1nn(-c2ccccc2)c2c1N(CC(=O)N1CCN(c3cccc(Cl)c3)CC1)C(=O)CS2	.	.	/	.	/
COc1cc(CNc2ccccc2Oc2cc(=O)n(C)c(=O)n2C)cc(OC)c1OC	.	.	.	.	.
CC1=CC(c2ccc(Cl)cc2)n2nc(NC(=O)CCC(=O)O)nc2N1 (stereo not given)	.	10µM	.	.	.
CCN(CC)CCCNC(=O)c1ccccc1C	.	.	.	?	.
Cc1cc(C)c2cc(CN(Cc3ccco3)C(=O)NCc3ccccc3)c(=O)[nH]c2c1	.	50µM	.	.	.
CCCCCC(=O)Nc1cccc(C2=NOC3(C2)C[C@H](C(N)=O)N(C(=O)CC#N)C3)c1 (stereo not given in full)	/	.	.	.	/
CC(=O)N(C)c1ccc(NC(=S)NC(=O)/C=C/c2ccco2)cc1	.	28µM	.	.	.
Cc1cc(C)cc(Cn2ncc(Cl)c(Cl)c2=O)c1	28.2µM	2.82µM	.	.	.
COc1ccc2[nH]c(=O)c(CN(Cc3cccs3)Cc3nnnn3Cc3ccccc3)cc2c1	?	.	.	.	.
CCOC(=O)c1ccc(N2CSC3=C(C#N)C(c4cccs4)CC(=O)N3C2)cc1 (stereo not given)	.	.	.	.	.
COC(=O)c1cc(CNC(=O)c2ccc3ncccc3c2)cc(NC(=O)c2ccccc2Cl)c1	.	/	/	/	/
Cc1ccccc1NC(=O)CSc1n[nH]c(-c2ccccn2)n1	.	.	.	.	8.91µM
Cc1occc1C(=O)NCc1ccc(C(=O)O)o1	.	39.8µM	.	.	.
CC(C)CC(c1nnnn1Cc1ccco1)N1CCN(c2cccc(Cl)c2)CC1 (stereo not given)	?	.	.	.	.
OCCN(CC#CC(O)(c1ccccc1)c1ccccc1)CCO	.	39.8µM	.	.	.
SMILES	FMDV antiviral	Sm TGR inh	AmpC inh no detg	AmpC inh detg	AMA1-RON2 inh
Cc1ccccc1NC(=O)CSc1nc(N)c2c3c(sc2n1)CSC(C)(C)C3	?	.	15.8µM	?	.
Cc1ccccc1OCCOc1ccccc1C=C(C#N)C#N	/	3.98µM	.	.	/
COc1cc(-c2noc(CCCC(=O)NCc3ccco3)n2)cc(OC)c1OC	.	44.7µM	.	.	?
CNC(=S)N(Cc1ccco1)Cc1cc2cc(OC)ccc2[nH]c1=O	?	.	.	.	.
COc1ccc(O)c(CN2CCC3(CCC(CNC(=O)c4ccco4)O3)CC2)c1 (stereo not given)	.	/	/	/	/
Cc1cccc(Nc2nnc(SCC(=O)NC3CCCc4ccccc43)s2)c1C (stereo not given)	40µM	.	.	.	.
CCn1c(CN2CCN(c3cccc(Cl)c3)CC2)nc2c1c(=O)[nH]c(=O)n2C	.	.	/	.	/
CCOC(=O)c1c(N2C(=O)CC(Sc3ccccc3C(=O)O)C2=O)sc(C)c1C (stereo not given)	.	4.47µM	.	.	.
COc1ccc(NC(=O)c2nn(C)c3c2CS(=O)(=O)c2ccccc2-3)cc1Cl	.	.	/	.	/
COc1ccc(CNC(=O)c2cc3cc(S(=O)(=O)N4CCCCC4)ccc3n2C)c(OC)c1	.	.	/	.	/
COc1cc(OC)c(NS(=O)(=O)c2cc3c(cc2C)N(C(C)=O)CCO3)cc1Cl	.	.	/	.	/
COCc1[nH]c(=S)c(C#N)cc1C(=O)OC	.	20µM	.	.	.
Cc1ccc(-n2ncc3c(N4CCCC(C)C4)ncnc32)c(C)c1 (stereo not given)	.	.	.	.	.
C1CN(CC2CCN(c3nc4nonc4nc3N3CCSCC3)CC2)CCO1	.	28µM	.	.	.
O=C(CCc1nc(-c2ccccc2)no1)NCc1ccco1	.	44.7µM	.	.	.
Cc1cc(S(=O)(=O)N2CCCC(N(C)CCc3ccccn3)C2)c(C)cc1Cl (stereo not given)	?	44.7µM	.	.	.
COc1ccc(Cl)cc1NC(=S)NCCN1CCOCC1	.	/	.	.	.
Nc1ccccc1SC1CC(=O)N(c2ccc3c(c2)OCO3)C1=O (stereo not given)	.	.	.	.	.
CC[C@H](C)[C@@H](NC(=O)O[C@@H]1C(=O)c2cc(Br)ccc2O[C@H]1c1ccc2c(c1)OCO2)C(=O)OC	/	.	35µM	.	/
Cc1ccc2nc(-c3ccc(N)cc3)sc2c1	8.9µM	.	.	.	.
CCOc1ccc(-n2nc(CO)c(C(=O)NCc3cccs3)n2)cc1	.	.	/	.	/
Cc1cc(F)ccc1NC(=O)CCn1nc(C)c(S(=O)(=O)N2CCCCC2)c1C	.	.	/	.	/
Cc1cccc(N2CCN(C(=O)c3cc(S(=O)(=O)N4CCC(C)CC4)cn3C)CC2)c1C	.	.	/	.	/
c1ccc(CN2CCN(C3=Nc4cccc5cccc3c45)CC2)cc1	.	.	.	.	?
CCCCN1C(=O)c2[nH]nc(-c3ccccc3O)c2C1c1cc(Br)c(O)c(OC)c1 (stereo not given)	.	56µM	/	.	/
SMILES	FMDV antiviral	Sm TGR inh	AmpC inh no detg	AmpC inh detg	AMA1-RON2 inh
CC1=NNC(=O)/C1=C\c1cn(-c2ccccc2)nc1-c1cccs1	10µM	.	.	.	.
CCN(CC)S(=O)(=O)c1cccc(NC(=O)COC(=O)c2n[nH]c(=O)c3ccccc23)c1	?	.	28.2µM	.	.
O=C(NCc1ccco1)c1scc2c1OCCO2	.	35µM	.	.	.
CC(C)CN1CCN(Cc2cn(C)c3ccccc23)CC1CCO (stereo not given)	.	89µM	.	.	.
C=C1C(=O)OC2C=C(C)CCC=C(C)CCC12 (stereo not given)	.	/	/	/	/
CCCCOc1ccc(C2c3c(oc4ccc(C)cc4c3=O)C(=O)N2CCCN(C)C)cc1OCC (stereo not given)	.	.	/	.	/
COc1ccc(N2C(=O)CC(Sc3nc4ccccc4s3)C2=O)cc1OC (stereo not given)	.	8.91µM	.	.	.
